Experimental data: paper PMC5540273 (PLoS ONE, 2017)

Legend:
Settings in all cases: concentration: 1 μM, replicates: in singlicate; n = 1
[1] = tested on: T1, TRKC
T1 construct: gene NTRK3

[2] = tested on: TRPM6
[3] = tested on: TSSK1B
[4] = tested on: TSSK3
[5] = tested on: TTK
[6] = tested on: TXK
[7] = tested on: TYK2(JH1domain-catalytic)
[8] = tested on: TYK2(JH2domain-pseudokinase)
[9] = tested on: TYRO3
[10] = tested on: ULK1
[11] = tested on: ULK2
[12] = tested on: ULK3
[13] = tested on: T2, VEGFR2
T2 construct: gene KDR

[14] = tested on: T3, VPS34
T3 construct: gene PIK3C3

[15] = tested on: VRK2
[16] = tested on: WEE1
[17] = tested on: WEE2
[18] = tested on: WNK1
[19] = tested on: WNK2
[20] = tested on: WNK3
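Note: KINOMEscan kinase panel screen.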

Structure (SMILES)	%Inh [1] [%]	%Inh [2] [%]	%Inh [3] [%]	%Inh [4] [%]	%Inh [5] [%]	%Inh [6] [%]	%Inh [7] [%]	%Inh [8] [%]	%Inh [9] [%]	%Inh [10] [%]	%Inh [11] [%]	%Inh [12] [%]	%Inh [13] [%]	%Inh [14] [%]	%Inh [15] [%]	%Inh [16] [%]	%Inh [17] [%]	%Inh [18] [%]	%Inh [19] [%]	%Inh [20] [%]
Clc1ccc(-c2cc(-c3c[nH]nc3-c3ccccn3)ccn2)cc1 [GW681251]	100	0	13	16	17	0	3	0	0	0	0	1	0	0	11	18	0	16	0	19
Cl.O=S(=O)(c1cccc(F)c1)c1ccc(Nc2ncnc3cc(Br)sc23)cc1Cl [GSK306886]	0	28	0	10	17	15	4	0	0	0	0	8	3	0	0	20	9	4	9	0
Cc1ccc(C)c(NC(=O)NCCNc2ccnc(Nc3ccc(F)cc3)n2)c1 [GSK1379878]	15	0	0	22	0	3	26	6	0	0	0	0	0	0	0	8	0	0	9	15
Cl.Cl.c1ccc(-c2cc3ccncc3cc2OC2CCNCC2)cc1 [GSK1122999]	0	15	0	47	0	4	24	79	7	12	0	4	0	67	0	5	11	7	0	0
Nc1nc(-c2ccc3c(N)n[nH]c3c2)cc(N2CCCCC2)n1 [GSK2228768]	0	10	0	3	0	0	0	5	0	10	0	0	0	0	0	39	0	0	0	0
CSc1ccc(NC2=C(c3ccccc3Cl)C(=O)NC2=O)cc1 [SB-342411]	0	0	21	10	0	3	0	0	5	10	0	0	0	1	0	2	0	0	3	17
Cl.Fc1ccccc1COc1ccc(Nc2ncnc3ccc(-c4nnc(C(F)(F)F)o4)cc23)cc1Cl [GW424170]	5	0	0	6	0	18	11	12	0	0	0	6	4	0	0	3	5	7	0	15
COc1ccc(-c2oc3ncnc(N)c3c2-c2ccc(OC)cc2)cc1 [SB-589132]	71	0	19	22	31	11	53	98.9	0	9	0	39	16	17	56	33	0	22	35	52
CC(C)(C)c1ccc(-n2cnc3c(N)ncnc32)cc1 [SKF-97263]	0	34	16	13	15	16	6	41	0	24	4	17	11	0	9	0	2	3	0	0
Cl.c1ccc(Cn2ccc3cc(Nc4ncnc5ccccc45)ccc32)cc1 [GW275568]	0	32	0	13	9	14	0	0	0	1	0	9	16	0	0	12	14	5	18	27
Fc1ccc(-c2ncn(CCCNCc3ccccc3)c2-c2ccncc2)cc1	19	12	20	20	0	0	44	0	0	0	19	14	0	0	13	0	4	0	0	0
O=C(CCO)NCCn1ccc2ncnc(Nc3ccc(Oc4cccc(C(F)(F)F)c4)c(Cl)c3)c21	0	0	0	2	0	0	0	0	0	0	0	0	0	0	0	1	0	0	0	0
CN1CCC(n2cnc(-c3ccc(F)cc3)c2-c2ccnc(NC3CCNCC3)n2)CC1 [SB-229482]	9	0	0	43	0	0	25	34	0	0	4	19	0	50	18	0	30	21	0	49
C[C@@H]1CCN(C(=O)CO)C[C@@H]1N(C)c1ncnc2[nH]ccc12	0	0	0	0	0	7	90.6	0	0	0	0	12	0	0	0	0	0	0	0	0
COc1ccc(NC(=O)Nc2ccc(C)c(-c3ccc(C(=O)Nc4ccncc4)cc3)c2)cc1 [GSK1398475]	0	0	10	0	0	0	0	5	0	0	0	0	0	0	0	34	11	4	0	2
FC(F)(F)c1cc(Nc2nccc(-c3c(-c4ccc(Cl)cc4)nn4ncccc34)n2)ccc1Cl [GW829351]	0	0	0	0	0	0	6	0	0	0	6	0	0	2	56	9	0	0	0	0
CC(C)N1CCC(n2cnc(-c3ccc(F)cc3)c2-c2ccnc(N)n2)CC1 [SB-223132]	0	0	0	0	14	21	0	2	0	0	0	5	0	27	0	17	0	0	0	0
CCc1nc(-c2cccc(C)c2)c(-c2ccnc(NC(=O)c3ccccc3)c2)s1	15	0	0	1	16	0	24	17	0	1	9	14	0	14	0	0	10	0	59	0
COc1cc2c(Nc3cccc(NC(=O)c4ccccc4)c3)ncnc2cc1OCCCN1CCOCC1 [GSK223810]	0	0	5	17	29	0	0	0	0	17	0	24	28	0	10	0	40	4	10	0
Clc1cccc(-c2nc(Nc3ccncc3)c3ccccc3n2)c1 [GW873004]	0	0	19	0	0	1	0	13	58	0	0	0	0	48	0	0	0	0	0	0
Nc1n[nH]c2nnc(-c3ccccc3)cc12 [SB-517389]	0	35	9	100	0	25	36	79	0	20	0	10	0	0	0	21	15	10	17	5

Structure (SMILES)	%Inh [1] [%]	%Inh [2] [%]	%Inh [3] [%]	%Inh [4] [%]	%Inh [5] [%]	%Inh [6] [%]	%Inh [7] [%]	%Inh [8] [%]	%Inh [9] [%]	%Inh [10] [%]	%Inh [11] [%]	%Inh [12] [%]	%Inh [13] [%]	%Inh [14] [%]	%Inh [15] [%]	%Inh [16] [%]	%Inh [17] [%]	%Inh [18] [%]	%Inh [19] [%]	%Inh [20] [%]
COc1ccc(NC(=O)c2ccc(-c3cc(-c4nnc(C)o4)ccc3C)cc2)cc1 [GW595885]	20	0	12	44	11	0	12	22	3	6	0	24	0	0	25	0	2	0	1	25
CNc1nccc(-c2c(-c3ccc(F)cc3)ncn2C2CCN(C)CC2)n1 [SB-222903]	0	0	0	0	23	0	0	0	0	0	15	0	0	0	16	0	0	0	0	0
Nc1nc(-c2ccc3c(N)n[nH]c3c2)cc(N2CCC[C@@H](C(=O)Nc3ccccc3)C2)n1.O=C(O)C(F)(F)F.O=C(O)C(F)(F)F [GSK2288359]	0	34	0	24	0	8	18	1	0	9	3	13	18	0	0	8	0	11	6	14
c1ccc(-c2ccc3c(-c4ccnc(Nc5ccc6c(c5)OCCO6)n4)cnn3n2)cc1 [GW818941]	0	25	32	18	36	13	8	5	0	15	0	15	9	0	7	2	0	2	0	15
COc1cc2ncnc(Nc3ccc(OCc4ccccc4Br)c(Cl)c3)c2cc1OC.Cl [GI261590]	33	19	14	12	0	12	34	47	15	0	0	3	0	0	11	0	0	14	0	22
Cc1ccc(NC(=O)c2cccc(C#N)c2)cc1-c1ccc(C(=O)Nc2ccncc2)cc1 [GSK1398463]	7	0	0	0	43	0	8	13	0	42	0	15	11	0	0	0	0	17	6	18
COc1ccc(Nc2nccc(N3CCC(NC(=O)c4cccc(NC(C)=O)c4)C3)n2)cc1 (stereo not drawn) [GSK1379732]	43	0	14	11	8	5	36	30	0	0	0	11	0	22	41	5	7	0	11	0
Cn1ccc2ncnc(Nc3ccc(Oc4cccc(Cl)c4)c(Cl)c3)c21	11	0	0	2	16	25	18	4	4	10	31	38	0	52	0	0	34	0	31	0
FC(F)(F)c1ccc(-c2cc(-c3c[nH]nc3-c3ccccn3)ccn2)cc1 [GW599550]	14	38	13	7	0	0	20	21	0	0	0	0	4	0	0	12	0	0	7	31
COC(=O)c1cccc(NC(=O)NCCNc2ccnc(Nc3ccc(F)cc3)n2)c1 [GSK1379883]	12	0	0	23	0	0	11	20	0	0	0	23	5	10	0	39	16	24	0	9
C[C@H]1CC[C@@H](C(=O)Nc2ccccc2)CN1c1cc(-c2ccc3c(N)n[nH]c3c2)nc(N)n1 [GSK2283293]	11	8	9	12	20	0	0	27	0	0	0	7	0	0	19	11	14	2	0	17
Oc1ccc2ncnc(Nc3ccc(OCc4ccccc4)cc3)c2c1 [GI262866]	0	0	0	18	13	37	19	0	0	14	0	4	0	0	0	0	0	0	0	0
Nc1nccc2scc(-c3ccc4c(c3)CCN4C(=O)Cc3cc(F)ccc3F)c12 [GSK2587663]	40	5	5	15	2	5	18	11	0	6	0	6	0	8	0	44	0	33	0	37
CS(=O)(=O)CCNCc1nc(-c2ccc3ncnc(Nc4ccc(OCc5cccc(F)c5)c(Cl)c4)c3c2)cs1.Cl [GW583340]	0	37	0	12	0	94.7	0	16	0	0	0	0	1	0	0	9	0	4	9	18
OCCOCCn1ccc2ncnc(Nc3ccc(Oc4cccc(Cl)c4)c(Cl)c3)c21	0	0	0	0	0	0	0	0	0	0	0	0	0	0	46	0	0	0	0	0
CN1c2ccc(-c3ccc(C(=O)NCCO)cc3)cc2-c2[nH]ncc2S1(=O)=O	0	2	0	0	10	0	51	89	25	0	30	0	44	30	0	0	1	0	0	0
O=c1cc(N2CCOCC2)nc2n(Cc3cccc(Cl)c3)ccn12 [GSK2296823]	0	11	0	3	9	18	14	7	9	16	0	11	6	93.3	2	0	13	5	0	3
CCC(CC)(CC)n1cnc2c(N)ncnc21 [SKF-97620]	37	58	0	3	0	0	21	41	12	31	2	42	13	34	0	9	6	21	0	26
Fc1cccc(COc2ccc(Nc3ncnc4nn5ccccc5c34)cc2Cl)c1 [GW689066]	28	0	0	17	10	3	29	24	0	1	0	2	0	60	28	0	0	0	0	20
CC(=O)Nc1n[nH]c2ncc(-c3ccccc3)cc12 [SB-548492]	51	0	0	0	43	9	12	81	0	3	35	30	18	7	0	0	20	0	0	0
Fc1cccc(COc2ccc(Nc3ncnc4sc(-c5ccc[nH]5)cc34)cc2Cl)c1 [GW707818]	14	30	0	7	0	5	17	10	0	0	0	1	8	0	26	6	0	12	6	13
